Reference: PubChem BioAssay (NCATS)
Where “and” joins values, the source holds several entries; their conditions need not be identical. Identical values can stand only once. Records with an inconclusive call do not appear. A call without a number means that no potency is given here. Calls of active or inactive are those of the source. Unless noted, calls follow the shape of the dose curve; as a rule, active = well fitted curve in the direction sought with a large enough effect; inconclusive = small, poorly fitted or top-dose-only effect, or another doubt; inactive = no such curve, though single readings can be large; an effect the other way counts as inactive or inconclusive.

How the values were obtained:
[1] = qHTS assay for small molecule antagonists of retinoid X receptor alpha signaling (AID 588546; active = well fitted inhibition curve with a large enough effect in the signal ratio, with a control signal flat, not every such curve was filed as active; the % refers to the signal ratio;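 also: cells stimulated with 9-cis-retinoic acid as agonist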); settings: HEK293T RXRa-UAS-bla, beta-lactamase ratio, antagonist mode; measured here: W530 green channel, cytotoxicity proxy
Outline: (§1)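 Beta-lactamase reporter inhibition, read as CCF4 fluorescence ratio (ex 405, em 460/530 nm) after 2 h at RT. HEK293T UAS-bla cells, 2500/well, were stimulated with 9-cis-RA at 500 or 100 nM final alongside test compound for 18 h at 37 C.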

[2] = biological target: Retinoic acid receptor RXR-alpha (Homo sapiens) (UniProt P19793); experiment: as above; settings: HEK293T RXRa-UAS-bla, beta-lactamase ratio, antagonist mode
Outline: as §1

[3] = biological target: Thyroid hormone receptor beta (Homo sapiens) (UniProt P10828); experiment: qHTS assay for small molecule antagonists of thyroid hormone receptor beta signaling (AID 588547; active = well fitted inhibition curve with a large enough effect in the signal ratio, with a control signal flat, not every such curve was filed as active; the % refers to the signal ratio;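 also: cells stimulated with 0.4 nM T3 agonist during compound exposure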); settings: TR-UAS-bla HEK293, beta-lactamase ratio, antagonist mode, 18 h
Outline: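 Inhibition of T3-driven (0.4nM final) beta-lactamase reporter activity was measured over 0.59 nM to 92 uM compound after 18 h at 37 C. The cells were GripTite HEK293 TR-UAS-bla in charcoal/dextran-stripped serum, with CCF4 ratio read-out and IC50 from Hill fits.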

[4] = qHTS assay for small molecule activators of the p53 signaling pathway (AID 651743; active = well fitted activation curve with a large enough effect in the signal ratio, not every such curve was filed as active; the % refers to the signal ratio); settings: HCT-116 p53RE-bla, beta-lactamase FRET ratio, 16 h; activation: stronger effect = higher value
Outline: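 Screen for p53 pathway agonists uses stably transfected p53RE-bla HCT-116 cells, 4,000 per well, treated 16 h at 37 C with compounds in DMSO.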

[5] = Cell Viability - Hek293 (AID 427;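 active = compounds whose dose-response curve shows a full or clear partial loss of cell viability, called from curve shape rather than a numeric limit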;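 also: potency is read from the fitted curve at half-maximal effect; cells exposed to compound for 40 hours at 37 °C before reading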); settings: qHTS
Outline: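 AC50 values derive from Hill-modelled concentration-response of ATP-based luminescence, normalized between DMSO-only and 100 uM tamoxifen controls. Cells were exposed in complete culture medium for 40 hr at 37 °C before detection.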

[6] = Cell Viability - LYMP2-003 (AID 965); settings: LYMP2-003 lymphoblastoid cell viability; series mostly up to 92.2 µM;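 also: cells exposed to compounds for 24 h before reading; nearly all actives have a fitted effect of over 50% in size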
Outline: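 Human lymphoblastoid cells (2500/well) were pre-incubated 5 hr at 37 C, then exposed to compounds over a concentration range for 24 hr at 37 C. Intracellular ATP was read by CellTiter-Glo luminescence; AC50 came from Hill-equation fits.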

[7] = Cell Viability - LYMP2-009 (AID 968); settings: LYMP2-009 lymphoblastoid cell viability; series mostly up to 92.2 µM; also: nearly all actives have a fitted effect of over 55% in size
[8] = Cell Viability - LYMP2-015 (AID 971); settings: LYMP2-015 lymphoblastoid cell viability; series mostly up to 92.2 µM; also: nearly all actives have a fitted effect of over 55% in size
Outline: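 Human lymphoblastoid cells (2500/well) in complete medium were preincubated 5 hr at 37 C, then compound-treated 24 hr at 37 C. Intracellular ATP was read by CellTiter-Glo luminescence after 30 min at room temperature; AC50 came from Hill-equation concentration-response fits.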

[9] = Cell Viability - LYMP2-017 (AID 972); settings: LYMP2-017 lymphoblastoid cell viability; series mostly up to 92.2 µM; also: nearly all actives have a fitted effect of over 55% in size
Outline: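 Human lymphoblastoid cells (2500/well) were seeded in complete medium, held 5 hr at 37 C, then exposed to compounds for 24 hr at 37 C. Intracellular ATP was read by CellTiter-Glo luminescence after 30 min at room temperature, with AC50 values from Hill-equation fits.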

[10] = Cell Viability - LYMP2-019 (AID 973); settings: LYMP2-019 lymphoblastoid cell line viability; series mostly up to 92.2 µM; also: nearly all actives have a fitted effect of over 55% in size
Outline: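 Human lymphoblastoid cells were seeded at 2500 cells/well, preincubated 5 hr at 37 C, then exposed to compounds for 24 hr at 37 C in complete medium. Intracellular ATP was measured by CellTiter-Glo luminescence; AC50 from Hill fits.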

[11] = Cell Viability - LYMP2-023 (AID 975); settings: LYMP2-023 lymphoblastoid cell viability; series mostly up to 92.2 µM
Outline: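 Human lymphoblastoid cells (2500/well) were preincubated 5 hr at 37 C, then exposed to compounds for 24 hr at 37 C in complete medium. Cellular ATP was read by CellTiter-Glo luminescence, and AC50 came from Hill-equation fits.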

[12] = Cell Viability - LYMP2-025 (AID 976); settings: LYMP2-025 lymphoblastoid cell viability; series mostly up to 92.2 µM
Outline: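 Human lymphoblastoid LYMP2-025 cells (2500/well) were pre-incubated 5 hr at 37 C, then treated with compounds for 24 hr at 37 C in complete medium. Viability was read as intracellular ATP by CellTiter-Glo luminescence; AC50 from Hill fits.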

[13] = Cell Viability - LYMP2-006 (AID 978); settings: LYMP2-006 lymphoblastoid cell viability, qHTS; series mostly up to 92.2 µM; also: nearly all actives have a fitted effect of over 60% in size
Outline: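 Human lymphoblastoid cells, 2500 per well, were preincubated 5 hr at 37 C, then exposed to compounds for 24 hr at 37 C in complete medium. Viability was read as intracellular ATP by CellTiter-Glo luminescence; AC50 from Hill-equation fits of qHTS concentration-response data.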

[14] = Cell Viability - LYMP2-007 (AID 979); settings: LYMP2-007 lymphoblastoid cell viability; series mostly up to 92.2 µM;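 also: cells exposed to compound for 24 h before reading; nearly all actives have a fitted effect of over 60% in size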
Outline: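 Human lymphoblastoid cells (2500/well) were plated in complete medium, incubated 5 hr at 37 C, then exposed to compounds for 24 hr at 37 C. Intracellular ATP was read by CellTiter-Glo luminescence after 30 min at room temperature; AC50 from Hill fits.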

[15] = Cell Viability - LYMP2-008 (AID 980); settings: LYMP2-008 lymphoblastoid cell viability, qHTS; series mostly up to 92.2 µM; also: nearly all actives have a fitted effect of over 60% in size
Outline: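 Human lymphoblastoid cells (2500/well) were plated, held 5 hr at 37 C, then exposed to compounds for 24 hr at 37 C in complete medium. Intracellular ATP was read by CellTiter-Glo luminescence; AC50 from Hill-fitted concentration-response.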

[16] = Cell Viability - LYMP2-018 (AID 985); settings: LYMP2-018 lymphoblastoid cells, viability (qHTS); series mostly up to 92.2 µM;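 also: compound exposure lasted 24 hr at 37 °C; nearly all actives have a fitted effect of over 50% in size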
Outline: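 Human lymphoblastoid cells (2500/well) were pre-incubated 5 hr at 37 C, then exposed to compounds for 24 hr at 37 C in complete medium. Viability was read as intracellular ATP by CellTiter-Glo luminescence; AC50 values came from Hill-equation fits.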

[17] = Cell Viability - LYMP2-022 (AID 987); settings: LYMP2-022 lymphoblastoid cell viability; series mostly up to 92.2 µM; also: nearly all actives have a fitted effect of over 55% in size
Outline: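 Human lymphoblastoid cells, 2500/well, preincubated 5 hr at 37 C, then exposed to compounds over a concentration range for 24 hr at 37 C in complete medium. Viability read as intracellular ATP by CellTiter-Glo luminescence after 30 min at room temperature; AC50 from Hill fits.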

[18] = Cell Viability - LYMP2-026 (AID 989); settings: LYMP2-026 lymphoblastoid cell viability, qHTS; series mostly up to 92.2 µM; also: nearly all actives have a fitted effect of over 50% in size
Outline: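 Human lymphoblastoid cells (2500/well) in complete medium were preincubated 5 hr at 37 C, then exposed to compounds for 24 hr at 37 C. Cellular ATP was read by CellTiter-Glo luminescence; AC50 from Hill-equation fits of concentration-response data.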

[19] = Cell Viability - LYMP1-002 - Assay at 24 hr (AID 993); settings: LYMP1-002 lymphoblastoid cells viability; series mostly up to 92.2 µM
Outline: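 Human lymphoblastoid LYMP1-002 cells, 2500/well in complete medium, were treated with compounds for 24 h at 37 C; intracellular ATP was read by CellTiter-Glo luminescence. AC50 values came from Hill-equation fits of qHTS concentration-response data.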

[20] = Cell Viability - LYMP1-002 - Assay at 40 hr (AID 994); settings: LYMP1-002 lymphoblastoid cell viability; series mostly up to 92.2 µM; also: nearly all actives have a fitted effect of over 60% in size
Outline: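 Human lymphoblastoid cells, 2500/well in complete medium, were preincubated 5 hr at 37 C, then exposed to compounds for 40 hr at 37 C. Intracellular ATP was read by CellTiter-Glo luminescence after 30 min at room temperature; AC50 from Hill-equation fits.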

Chain of Retinoic acid receptor RXR-alpha (Homo sapiens) (P19793 whole entry, looked up): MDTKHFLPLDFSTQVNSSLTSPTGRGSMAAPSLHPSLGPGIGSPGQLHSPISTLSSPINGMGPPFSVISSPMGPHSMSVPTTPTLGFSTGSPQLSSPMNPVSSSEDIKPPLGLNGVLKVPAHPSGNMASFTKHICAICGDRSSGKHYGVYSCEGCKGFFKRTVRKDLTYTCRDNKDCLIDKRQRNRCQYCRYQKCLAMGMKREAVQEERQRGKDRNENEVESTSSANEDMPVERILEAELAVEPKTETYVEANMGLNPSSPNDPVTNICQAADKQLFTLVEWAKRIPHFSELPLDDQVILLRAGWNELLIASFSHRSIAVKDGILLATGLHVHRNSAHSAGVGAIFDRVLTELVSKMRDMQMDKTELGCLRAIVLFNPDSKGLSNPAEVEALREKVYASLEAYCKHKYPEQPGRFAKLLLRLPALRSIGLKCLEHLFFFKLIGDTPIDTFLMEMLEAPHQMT
Chain of Thyroid hormone receptor beta (Homo sapiens) (P10828 whole entry, looked up): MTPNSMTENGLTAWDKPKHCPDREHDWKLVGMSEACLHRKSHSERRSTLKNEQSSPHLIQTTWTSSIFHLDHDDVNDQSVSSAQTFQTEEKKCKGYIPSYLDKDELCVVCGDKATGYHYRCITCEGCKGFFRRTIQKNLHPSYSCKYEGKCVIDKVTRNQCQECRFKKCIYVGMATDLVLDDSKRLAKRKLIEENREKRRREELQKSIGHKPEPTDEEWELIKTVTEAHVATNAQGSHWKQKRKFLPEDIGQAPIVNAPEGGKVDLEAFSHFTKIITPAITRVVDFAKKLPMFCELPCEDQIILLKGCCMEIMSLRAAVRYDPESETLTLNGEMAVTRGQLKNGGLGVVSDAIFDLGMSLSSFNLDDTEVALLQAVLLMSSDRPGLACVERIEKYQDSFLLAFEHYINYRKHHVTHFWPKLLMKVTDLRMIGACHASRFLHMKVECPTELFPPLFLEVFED

Row | SMILES | max response [1] | max response [2] | activity change % (negative = inhibition) [3] | activation [4] | Potency [5] | Potency [6] | Potency [7] | Potency [8] | Potency [9] | Potency [10] | Potency [11] | Potency [12] | Potency [13] | Potency [14] | Potency [15] | Potency [16] | Potency [17] | Potency [18] | Potency [19] | Potency [20]
1 | O=C(O)C1C2CCC(O2)C1C(=O)O (configuration not stated) | -24.5% | -26.2% (inactive) | -12% (inactive) | 4.04% (inactive) |  |  |  |  |  |  |  |  |  |  |  |  |  |  |  | 
2 | COC1=CC(=O)OC(CCc2ccccc2)C1 (configuration not stated) | -2.34% | 14.2% (inactive) | 3.59% (inactive) | -2.49% (inactive) | > 92 µM (inactive) | inactive | inactive | inactive | inactive | inactive | inactive | inactive | inactive | inactive | inactive | inactive | inactive | inactive | inactive | inactive
3 | COC1=CC(=O)O[C@@H](/C=C/c2ccc3c(c2)OCO3)C1 | 10.1% | -29.4% (inactive) | 4.69% (inactive) | -5.07% (inactive) |  | inactive | inactive | inactive | inactive | inactive | inactive | inactive | inactive | inactive | inactive | inactive | inactive | inactive | inactive | inactive
4 | Clc1ccc2ccccc2c1 |  |  | -12% (inactive) | 1.92% (inactive) | > 92 µM (inactive) | inactive | inactive | inactive | inactive | inactive | inactive | inactive | inactive | inactive | inactive | inactive | inactive | inactive | inactive | inactive
5 | C[C@]12CC[C@H]3[C@@H](CCC4=CC(=O)CC[C@@]43C)[C@@H]1CC[C@@H]2O |  |  | 14.5% (inactive) | -0.245% (inactive) | > 92 µM (inactive) | inactive | inactive | inactive | inactive | inactive | inactive | inactive | inactive | inactive | inactive | inactive | inactive | inactive | inactive | inactive
6 | c1ccc(-c2ccccc2)cc1 | -7.26% and -12.6% | -4.53% (inactive) and 7.05% (inactive) | -3.07% (inactive) and -0.354% (inactive) | 2.71% (inactive) and -2.97% (inactive) | > 92 µM (inactive) | inactive | inactive | inactive | inactive | inactive | inactive | inactive | inactive | inactive | inactive | inactive | inactive | inactive | inactive | inactive
7 | ClCBr | -9.96% | -1.21% (inactive) | 5.81% (inactive) |  | > 92 µM (inactive) | inactive |  | inactive | inactive |  | inactive | inactive | inactive |  | inactive | inactive | inactive | inactive | inactive | inactive
8 | Brc1ccccc1 | -12.3% and -4.99% | -1.11% (inactive) and -6.34% (inactive) | -13.6% (inactive) and -17.2% (inactive) | -1.82% (inactive) and -1.95% (inactive) | > 92 µM (inactive) | inactive | inactive | inactive | inactive | inactive | inactive | inactive | inactive | inactive | inactive | inactive | inactive | inactive | inactive | inactive
9 | Cc1cccc([N+](=O)[O-])c1 | -5.54% and -8.46% | 4.38% (inactive) and -23.2% (inactive) |  | -0.671% (inactive) | > 92 µM (inactive) | inactive | inactive | inactive | inactive | inactive | inactive | inactive | inactive | inactive | inactive | inactive | inactive | inactive | inactive | inactive
10 | Nc1ccccc1Cl | -3.04% | 23.6% (inactive) | -4.52% (inactive) | -1.73% (inactive) | > 92 µM (inactive) | inactive | inactive | inactive | inactive | inactive | inactive | inactive | inactive | inactive | inactive | inactive | inactive | inactive | inactive | inactive
11 | c1nc[nH]n1 | 6.06% | 5.33% (inactive) |  | -1.22% (inactive) | > 92 µM (inactive) |  | inactive | inactive | inactive | inactive | inactive | inactive | inactive | inactive | inactive | inactive | inactive | inactive | inactive | inactive
12 | CCSC(=O)Cl | -5.71% | 1.25% (inactive) | -1.08% (inactive) | -1.99% (inactive) | > 92 µM (inactive) | inactive | inactive | inactive | inactive | inactive | inactive | inactive | inactive | inactive | inactive | inactive | inactive | inactive | inactive | inactive
13 | C=CC1CC=CCC1 (configuration not stated) | -1.79% and -13.7% | 12.3% (inactive) and -16.5% (inactive) | 13.7% (inactive) and -3.35% (inactive) | -3.44% (inactive) | > 92 µM (inactive) | inactive | inactive | inactive | inactive | inactive | inactive | inactive | inactive | inactive | inactive | inactive | inactive | inactive | inactive | inactive
